Values joined by “and” are separate entries in the source; they are usually repeats but may differ in a detail not shown here. Identical values can stand only once. This is part of a sample that, as a whole, favours compounds with a hit. Of some 83,000 tested, about 20% had one in any assay.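 Compound tested at a single concentration for 48 hours in 96-well plates; a percent growth value below 10 was scored as active.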 Active and inactive are the calls of the source.
tested on: CCRF-CEM leukemia; assay: NCI-60 one-dose screen, 48 h (100 = growth as untreated, 0 = no growth, -100 = all killed); conditions: 10 µM unless noted
Description: Growth inhibition of the CCRF-CEM human tumor cell line is measured as a screen for anti-cancer activity. Cells are grown in 96 well plates and exposed to the test compound for 48 hours. Compounds are tested at a single concentration, which is 10^-5 M for most compounds. The reported endpoint is percent growth (GI% or GIPRCNT), where numbers from 0 - 100% represent growth inhibition, and numbers from -100% - 0 represent cell death. For example, a value of 40 represents 60% growth inhibition. A value of 0 means no net growth occurred over the course of the experiment. A value of -40 indicates 40% of cells at the beginning of the experiment died by the end of the experiment. A value of -100 means all cells are dead at the end of the experiment.
NCI-60 Human Tumor Cell Lines Screen was performed using the standard one-dose NCI protocol, which is described in more detail at https://dtp.cancer.gov/discovery_development/nci-60/default.htm.
Compounds with GIPRCNT values below 10 were considered active. Activity score was based on GIPRCNT using the following formula: […]
Score is 0 for GIPRCNT values of 100 or above, 50 for GIPRCNT values of 0, and 100 for GIPRCNT values of -100.

Compound	growth
OCCNC1CCCCC1	103% (inactive)
CC1=C([Te]c2ccccc2)C(=O)c2ccccc2C1=O	-44.9% (active)
CC(C)COC(=O)Cc1ccccc1	95.3% (inactive)
C/C(=C\c1ccn(-c2ccc(N)c(C(F)(F)F)c2)n1)[C@@H]1C[C@@H]2O[C@]2(C)CCC[C@H](C)[C@H](O)[C@@H](C)C(=O)C(C)(C)[C@@H](O)CC(=O)O1	14.3% (inactive)
Cc1cc(N(CCCl)CCCl)ccc1/C=N\NC(=O)c1cccnc1	60.2% (inactive) and 62.1% (inactive)
C[C@]12CC[C@@H](OC(=O)N(CCCl)N=O)C[C@@H]1CC[C@@H]1[C@@H]2CC[C@]2(C)C(=O)CC[C@@H]12	26.6% (inactive)
C#Cc1cccc(Nc2nc(Cl)nc3cc(NC(=O)CF)ccc23)c1	93.4% (inactive)
C[C@]12CC[C@H]3[C@@H](C[C@@H]4SC(Nc5cccc(F)c5)=N[C@@]45CC(=O)CC[C@]35C)[C@@H]1CCC2=O	4.95% (active)
CC[C@H](C)[C@H](NC(=O)c1ncccn1)C(=O)N(C)[C@H](C[C@@H](OC(C)=O)c1nc(C(=O)N[C@@H](Cc2ccccc2)C[C@H](C)C(=O)OC)cs1)C(C)C	10.4% (inactive)
CC[C@H](C)[C@H](NC(=O)[C@H]1CCCCN1C)C(=O)N(C)[C@H](C[C@@H](OC(C)=O)c1cccc(C(=O)N[C@@H](Cc2ccccc2)C[C@H](C)C(=O)OC)n1)C(C)C	14.4% (inactive)
O=C(O)C(F)F	110% (inactive)
O=C1NC(=O)C(=C/C=C/c2ccccc2)C(=O)N1	-7.03% (active)
COc1cc2c(c(OC)c1OC)-c1ccc(O)cc1[C@@H](NC(C)=O)CC2	20.6% (inactive) and -8.81% (active)
C[C@]12CCC3[C@@H](C[C@@H]4SC(Nc5ccccc5)=N[C@@]45CC(=O)CC[C@]35C)[C@@H]1CCC2=O (stereo not given in full)	3.23% (active)
C[Se]/C=C1/C(=O)N(c2c(Cl)cccc2Cl)c2ccccc21	10.2% (inactive)
CC[CH2][Sn]([Cl])([Cl])[CH2]CC.Oc1ccccc1C=NCCN=Cc1ccccc1O	2.05% (active) and 0.18% (active)
CCC(=O)C(CC(C)[N+](C)(C)C)(c1ccccc1)c1ccccc1 (stereo not given)	114% (inactive)
C(=NC1CCCCC1)=NC1CCCCC1	77.3% (inactive)
O=[P+](O)c1cccnc1	98.3% (inactive)
O=C(O)c1ccc(=O)[nH]c1	106% (inactive) and 95.4% (inactive)

Compound	growth
COc1ccc2c(c1)c(-c1nc(-c3c[nH]c4ncccc34)cs1)cn2CCCCN1CCOCC1	-8.39% (active)
Cc1cc(N(CCCl)CCCl)ccc1C=Nc1ccc(-c2csc(-c3ccccc3)n2)cc1	46.5% (inactive)
O=Cc1cn(Cc2ccccc2)c2ccccc12	104% (inactive)
CN(C)c1ccc([N+](=O)[O-])c([N+](=O)[O-])c1	80.9% (inactive) and 94.2% (inactive)
C/C(=N/OC(=O)N(C)C)c1ccc(Cl)c(Cl)c1	98.2% (inactive)
Cc1ccc(S(=O)(=O)n2cc([C@@]3(O)C[C@H](CSC#N)OC3=O)c3ccccc32)cc1	31.7% (inactive)
O=S(=O)(F)c1cccc(Cl)c1C[P+](c1ccccc1)(c1ccccc1)c1ccccc1	86.7% (inactive)
CC1=CC(=O)CCC12CCOC2=O (stereo not given)	82.4% (inactive)
CNC(=O)O/N=C(\SC)C(=O)N(C)C	92.2% (inactive)
CNC(=O)Oc1ccc(Cl)cc1SSc1cc(Cl)ccc1OC(=O)NC	50.7% (inactive)
Oc1ccccc1C=NCCN=Cc1ccccc1O	90% (inactive)
CC(=O)OC1CC2(O)C(CCC3(C)C(c4ccc(=O)oc4)CCC32O)C2(C)CCC(OC3OC(CO)C(O)C(O)C3O)C=C12 (stereo not given)	-25.1% (active)
CCN1C(=O)CC(=O)N(CC)C1=S	94.8% (inactive)
CCC1(NC(=O)c2cc(F)c(F)c(F)c2F)C(=O)NC(=O)N(C(C)C)C1=O (stereo not given)	87.3% (inactive)
C[C@@]12CCCc3coc(c31)C(=O)c1cc3c(cc12)C(=O)C1=C(NCCS1(=O)=O)C3=O	-28.7% (active)
O=c1[nH]c(=O)n(Cl)c(=O)n1Cl	101% (inactive) and 104% (inactive)
Cc1ccc(C(=O)O[C@H](C(=O)O)[C@H](OC(=O)c2ccc(C)cc2)C(=O)O)cc1	105% (inactive)
COc1ccc(N)cc1N	111% (inactive)
CCC(=O)C(CC(C)N1CCCCCC1)(c1ccccc1)c1ccccc1 (stereo not given)	96.1% (inactive)
CCOC(=O)P(=O)(OCC)OCC	118% (inactive)
